Experimental data published in PubChem BioAssay.
Activity calls are given as the source filed them. Unless noted, no rule for the calls is given here.

Columns and labels:
[1] = compounds binding Alexa647 anti-His antibody – biochemical, small-molecule microarray, 635 nm fluorescence, artefact control for SMM control protein annotation, primary screen (AID 1128); details: higher = more signal;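 also: score merges feature fluorescence with signal-to-noise for each printed compound spot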
[2] = test system: Human papillomavirus type 1a E7 protein (residues 1-88); assay: HPV1a E7 small-molecule binders, primary screen, biochemical, small-molecule microarray, residues 1-88, 635 nm (AID 1129); details: small-molecule microarray binding, fluorescence 635 nm; higher = more signal
[3] = biological target: Focal adhesion kinase 1 (Homo sapiens) (UniProt Q05397); assay: PTK2 protein binding on printed compound slides – biochemical, small-molecule microarray, 635/667 nm fluorescence, BSA, DTT, primary screen (AID 1130); details: 635 nm fluorescence, higher = more signal;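 also: composite of spot emission at 667 nm and signal to noise over triplicate slides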
Chain of Focal adhesion kinase 1 (Homo sapiens) (Q05397 whole entry, looked up): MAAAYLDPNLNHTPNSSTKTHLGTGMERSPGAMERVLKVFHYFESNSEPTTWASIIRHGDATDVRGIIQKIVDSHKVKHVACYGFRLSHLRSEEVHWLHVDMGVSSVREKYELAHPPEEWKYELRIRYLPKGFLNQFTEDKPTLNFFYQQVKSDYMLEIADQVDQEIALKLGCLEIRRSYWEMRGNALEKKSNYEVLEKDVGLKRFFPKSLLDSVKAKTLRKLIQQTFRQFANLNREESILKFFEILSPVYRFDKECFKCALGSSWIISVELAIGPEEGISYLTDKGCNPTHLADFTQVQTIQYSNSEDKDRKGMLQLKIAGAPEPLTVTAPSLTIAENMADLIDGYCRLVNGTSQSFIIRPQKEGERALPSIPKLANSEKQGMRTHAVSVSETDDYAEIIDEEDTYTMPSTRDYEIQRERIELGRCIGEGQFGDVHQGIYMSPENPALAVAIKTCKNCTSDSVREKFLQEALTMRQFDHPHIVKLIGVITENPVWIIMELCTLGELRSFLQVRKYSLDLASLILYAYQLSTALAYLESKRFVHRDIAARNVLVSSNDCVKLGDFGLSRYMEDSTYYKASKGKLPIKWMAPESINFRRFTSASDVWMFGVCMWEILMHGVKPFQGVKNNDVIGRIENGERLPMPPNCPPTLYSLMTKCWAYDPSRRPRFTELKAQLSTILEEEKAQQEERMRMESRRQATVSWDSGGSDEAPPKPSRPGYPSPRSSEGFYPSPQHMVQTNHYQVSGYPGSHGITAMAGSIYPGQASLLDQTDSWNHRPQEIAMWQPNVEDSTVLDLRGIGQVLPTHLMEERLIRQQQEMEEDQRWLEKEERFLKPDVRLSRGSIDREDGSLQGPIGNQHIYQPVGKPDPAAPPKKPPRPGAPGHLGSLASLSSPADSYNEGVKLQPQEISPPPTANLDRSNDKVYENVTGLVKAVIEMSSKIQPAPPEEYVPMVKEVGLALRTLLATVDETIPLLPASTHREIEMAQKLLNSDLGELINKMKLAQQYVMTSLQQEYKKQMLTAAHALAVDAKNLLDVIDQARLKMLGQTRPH

[4] = test system: Fibrinogen (Alexa647-labelled); assay: Alexa647-fibrinogen binding to printed small molecules – biochemical, small-molecule microarray, 635/667 nm fluorescence, artefact control for SMM control-protein annotation, profiling panel (AID 1131); details: fibrinogen-A647 binding fluorescence, higher = more signal;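 also: z-score merges 667 nm fluorescence with per-spot signal-to-noise over triplicate slides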
[5] = biological target: Follistatin (Homo sapiens) (UniProt P19883); assay: FST protein binding to printed compounds – biochemical, small-molecule microarray, 635/667 nm fluorescence, primary screen (AID 1132); details: 635 nm fluorescence, higher = more signal
Chain of Follistatin (Homo sapiens) (P19883 whole entry, looked up): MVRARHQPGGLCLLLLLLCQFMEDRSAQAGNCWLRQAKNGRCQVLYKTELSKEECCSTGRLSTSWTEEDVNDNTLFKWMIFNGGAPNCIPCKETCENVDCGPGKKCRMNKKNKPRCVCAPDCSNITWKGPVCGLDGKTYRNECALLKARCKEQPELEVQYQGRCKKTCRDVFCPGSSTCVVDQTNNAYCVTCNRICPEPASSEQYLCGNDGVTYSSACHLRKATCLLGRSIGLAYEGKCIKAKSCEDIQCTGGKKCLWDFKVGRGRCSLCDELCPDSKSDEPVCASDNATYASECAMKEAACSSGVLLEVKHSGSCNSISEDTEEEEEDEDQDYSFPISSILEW

[6] = biological target: Fibroblast growth factor 2 (Homo sapiens) (UniProt P09038); assay: basic fibroblast growth factor binding to printed compounds – biochemical, small-molecule microarray, 635/667 nm fluorescence, primary screen (AID 1133); details: FGF2, fluorescence 635/667, higher = more signal
Chain of Fibroblast growth factor 2 (Homo sapiens) (P09038 whole entry, looked up): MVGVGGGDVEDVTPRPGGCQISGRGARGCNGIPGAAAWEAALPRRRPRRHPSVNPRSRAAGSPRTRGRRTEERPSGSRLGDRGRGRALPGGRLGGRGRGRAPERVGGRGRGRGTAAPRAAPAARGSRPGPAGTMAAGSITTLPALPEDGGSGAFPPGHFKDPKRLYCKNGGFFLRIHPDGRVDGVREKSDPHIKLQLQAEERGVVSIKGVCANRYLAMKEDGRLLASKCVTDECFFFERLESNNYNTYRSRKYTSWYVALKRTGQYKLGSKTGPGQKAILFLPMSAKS

[7] = JC-1 mitochondrial potential readout, lung cancer cells – cell-based, A549, JC-1 fluorescence, basal, 24 h, 100 nL, profiling panel (AID 1138); details: higher = more signal;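 also: A549 lung adenocarcinoma cells under basal conditions with no added stimulus; test concentration not given here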
[8] = test system: Lefty1; assay: Lefty1 protein binding to printed compounds – biochemical, small-molecule microarray, 635/667 nm fluorescence, primary screen (AID 1139); details: fluorescence 635/667, higher = more signal
[9] = test system: wheat germ agglutinin (Triticum aestivum), Alexa647-labelled; assay: Alexa647-WGA lectin binding to printed small molecules – biochemical, small-molecule microarray, 635/667 nm fluorescence, artefact control for SMM control-protein annotation, profiling panel (AID 1140); details: WGA-A647 binding, 635 nm fluorescence, higher = more signal;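 also: score merges 667 nm feature emission with signal to noise over triplicate slides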
[10] = biological target: Luciferin 4-monooxygenase (Photinus pyralis) (UniProt P08659); assay: inhibition of purified Photinus pyralis luciferase – biochemical, luminescence, purified enzyme, 2006 set, primary screen (AID 1141); details: purified firefly luciferase, SteadyGlo luminescence, 30 min; higher = more signal, called active from +8 up or from −8 down;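 also: cell-free assay with purified firefly luciferase at 100 ng per well in PBS; test concentration not given here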
Chain of Luciferin 4-monooxygenase (Photinus pyralis) (P08659 whole entry, looked up): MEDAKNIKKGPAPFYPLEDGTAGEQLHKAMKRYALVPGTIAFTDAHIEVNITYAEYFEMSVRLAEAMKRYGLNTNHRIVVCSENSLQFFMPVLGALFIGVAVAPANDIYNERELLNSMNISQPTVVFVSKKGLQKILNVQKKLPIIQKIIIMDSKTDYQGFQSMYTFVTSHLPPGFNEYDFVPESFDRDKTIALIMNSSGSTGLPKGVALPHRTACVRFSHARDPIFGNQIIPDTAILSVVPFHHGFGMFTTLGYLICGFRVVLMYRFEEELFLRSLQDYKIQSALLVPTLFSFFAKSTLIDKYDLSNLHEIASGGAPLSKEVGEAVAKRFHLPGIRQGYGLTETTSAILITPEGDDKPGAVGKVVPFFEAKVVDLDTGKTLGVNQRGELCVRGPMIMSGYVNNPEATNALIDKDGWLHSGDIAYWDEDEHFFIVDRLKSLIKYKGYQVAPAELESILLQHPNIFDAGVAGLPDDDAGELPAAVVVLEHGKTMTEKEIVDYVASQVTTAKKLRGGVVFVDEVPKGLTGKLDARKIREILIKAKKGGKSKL

[11] = test system: Wnt5a (protein binding on small-molecule microarray); assay: small molecules binding Wnt5a protein – biophysical, small-molecule microarray, 635/667 nm fluorescence, primary screen (AID 1142); details: 635 nm fluorescence, higher = more signal;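 also: fluorescence read at 667 nm with signal to noise per printed feature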
[12] = ATP-based viability of Huh7 replicon cells – cell-based, CellTiter-Glo luminescence, basal, 48 h, cytotoxicity control for HCV replication inhibitor project, primary screen (AID 1143); details: higher = more signal, called active from +8 up or from −8 down;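 also: Huh7 hepatoma cells carrying a hepatitis C replication reporter with no stimulus; test concentration not given here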
[13] = Pseudomonas biofilm growth suppression – PAO1 strain, BacTiter-Glo luminescence, LB-PBS, primary screen (AID 1144); details: P. aeruginosa PAO1 biofilm, 12 h, higher = more signal
[14] = basal CRE-LacZ reporter activity in PC12 – cell-based, unstimulated, primary screen (AID 1145); details: no forskolin, luminescence, 4.5 h, higher = more signal, called active from +8 up or from −8 down
[15] = forskolin-driven CRE-LacZ activity in PC12 – cell-based, CRE-LacZ reporter, forskolin-stimulated, primary screen (AID 1146); details: luminescence, 4.5 h, higher = more signal, called active from +8 up or from −8 down;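 also: PC12 cells with 6xCRE LacZ reporter stimulated by forskolin 10 µM; beta-galactosidase reporter signal reflecting CREB driven transcription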
[16] = biological target: Streptavidin (Streptomyces avidinii) (UniProt P22629); assay: compounds binding control protein streptavidin – biophysical, small-molecule microarray, 635/667 nm fluorescence, artefact control for SMM compound annotation, primary screen (AID 1147); details: higher = more signal;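 also: signal reflects streptavidin binding to arrayed compounds as a control protein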
Chain of Streptavidin (Streptomyces avidinii) (P22629 whole entry, looked up): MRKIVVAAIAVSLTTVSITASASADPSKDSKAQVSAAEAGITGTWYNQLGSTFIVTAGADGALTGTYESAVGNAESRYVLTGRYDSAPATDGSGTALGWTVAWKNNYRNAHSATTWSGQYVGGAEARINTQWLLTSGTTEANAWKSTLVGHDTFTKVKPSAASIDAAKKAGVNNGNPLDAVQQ

[17] = probe aInhba binding on compound microarray – biochemical, small-molecule microarray, 635/667 nm fluorescence, primary screen (AID 1148); details: higher = more signal;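 also: score merges 667nm spot fluorescence with signal-to-noise for antibody binding to printed compounds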
[18] = biological target: Torsin-1A (Homo sapiens) (UniProt O14656); assay: TOR1A wild-type binding on microarray – cell lysate, small-molecule microarray, lysate, 635/667 nm, primary screen (AID 1149); details: COS7 hTOR1A-WT lysate, 635 nm fluorescence, higher = more signal
Chain of Torsin-1A (Homo sapiens) (O14656 whole entry, looked up): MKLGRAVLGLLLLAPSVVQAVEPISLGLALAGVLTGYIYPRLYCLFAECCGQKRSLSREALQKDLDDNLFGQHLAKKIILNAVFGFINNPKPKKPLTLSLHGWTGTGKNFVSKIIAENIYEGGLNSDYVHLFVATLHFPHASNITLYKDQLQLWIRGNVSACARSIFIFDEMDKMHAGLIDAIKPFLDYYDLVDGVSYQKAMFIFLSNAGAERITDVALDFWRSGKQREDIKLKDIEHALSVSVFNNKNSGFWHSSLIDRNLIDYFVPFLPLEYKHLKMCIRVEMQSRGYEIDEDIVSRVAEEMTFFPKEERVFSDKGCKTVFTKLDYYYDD

[19] = biological target: Torsin-1A (Homo sapiens) (UniProt O14656); assay: torsin A mutant lysate binding on microarrays – cell lysate, small-molecule microarray, COS7 lysate, 635/667 nm fluorescence, primary screen (AID 1150); details: COS7 hTOR1A mutant lysate, 635 nm fluorescence, higher = more signal;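 also: score pools 667 nm emission and signal to noise measuring lysate protein binding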
[20] = test system: Sonic hedgehog protein (Shh); assay: Sonic hedgehog microarray binding compounds – biochemical, small-molecule microarray, 635/667 nm fluorescence, primary screen (AID 1151); details: 635 nm fluorescence, higher = more signal;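 also: Shh protein binding to compounds spotted on small-molecule microarray slides; score combines spot fluorescence intensity with signal-to-noise across triplicate slides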

Row | SMILES | composite z-score [1] | composite z-score [2] | composite z-score [3] | composite z-score [4] | composite z-score [5] | composite z-score [6] | z-score [7] | composite z-score [8] | composite z-score [9] | z-score [10] | composite z-score [11] | z-score [12] | z-score [13] | z-score [14] | z-score [15] | composite z-score [16] | composite z-score [17] | composite z-score [18] | composite z-score [19] | composite z-score [20]
1 | CO[C@H]1COC(=O)[C@H](C)COC(=O)[C@H](C)NC(=O)CC=C[C@H]1C | 0.0849 | -0.375 | -0.315 | -1.01 | 1.41 | 1.43 | 0.763 | 1.36 | -0.729 | -0.403 (inactive) | 0.108 | -1.34 (inactive) | 0.598 (inactive) | 0.611 (inactive) | -0.506 (inactive) | -0.237 | -0.0762 | 1.26 | 1.18 | 1.88
2 | CC(C)CON=C1C[C@@H](O)[C@@H](O)[C@@H]2[C@@H]3C(=O)N(Cc4ccccc4)C(=O)[C@@H]3CC[C@H]12 | 0.247 | 0.502 | 0.052 | 0.666 | 0.363 | 0.474 | -1.03 | 0.669 | 0.134 | 1.14 (inactive) | 0.0659 | -1.75 (inactive) | -1.46 (inactive) | -0.0223 (inactive) | 0.627 (inactive) | -0.682 | -0.212 | 0.0783 | 0.208 | 0.503
3 | O=C(NN=C1C[C@@H](O)[C@@H](O)[C@@H]2[C@@H]3C(=O)N(c4ccc(F)cc4F)C(=O)[C@@H]3CC[C@H]12)OCc1ccccc1 | 0.746 | 0.76 | 0.0097 | 0.501 | 0.28 | 0.0684 | -0.63 | 0.331 | 0.114 | 0.934 (inactive) | -0.0874 | -0.845 (inactive) | 0.0604 (inactive) | -0.299 (inactive) | 0.139 (inactive) | 0.727 | -0.101 | 0.671 | 1.13 | -0.836
4 | CON(C)C(=O)c1nnc2c(n1)[nH]c1ccccc12 | 0.459 | 0.607 | 0.137 | 0.471 | 0.545 | 0.635 | -0.448 | 0.596 | 0.816 | -2.33 (inactive) | 0.0269 | 0.569 (inactive) | 0.555 (inactive) | 0.198 (inactive) | 0.275 (inactive) | 0.153 | -0.101 | 0.275 | 0.333 | 0.928
5 | O=C1C2=CC[C@H]3C(=O)N(Cc4ccccc4)C(=O)[C@H]3[C@H]2[C@H](O)[C@@H]2O[C@H]12 | 0.198 | 0.111 | -0.36 | 0.739 | -0.267 | -0.022 | -0.447 | -0.423 | 0.254 | -0.174 (inactive) | -0.134 | -6.84 (inactive) | 0.252 (inactive) | 0.518 (inactive) | 25 (active) | -0.0955 | -0.128 | 0.367 | 0.216 | -0.575
6 | COC(=O)CC=C1c2ccccc2[C@H](OC)[C@H]1C | -0.706 | -0.352 | -0.102 | -0.479 | -0.0211 | 0.621 | -0.612 | 0.338 | -0.488 | 0.469 (inactive) | 0.0034 | 0.553 (inactive) | 0.624 (inactive) | 0.478 (inactive) | 0.345 (inactive) | -0.0324 | 0.0275 | 0.399 | -0.127 | 0.103
7 | CC=CC1=C(CO)[C@H](O)[C@H]2O[C@H]2[C@@H]1O | 0.343 | 0.23 | -0.401 | -0.0599 | 0.937 | 0.45 | -0.537 | 0.911 | -0.0224 | -0.0811 (inactive) | 0.0984 | -0.0795 (inactive) | -0.549 (inactive) | -0.525 (inactive) | 1.26 (inactive) | 0.162 | 1.37 | 0.587 | 0.131 | 0.875
8 | COC(=O)CC=C[C@@H](C)[C@@H](C=NOC(C)CN1CCCCc2nc(C)c(C)cc21)NS(=O)(=O)c1ccc(C)cc1 (stereo not given in full) | 0.0454 | 0.156 | 0.0646 | -0.207 | 0.927 | 0.601 | -0.297 | 0.417 | 0.0721 | 0.183 (inactive) | 0.104 | 0.453 (inactive) | 0.89 (inactive) | -0.882 (inactive) | 0.877 (inactive) | -0.343 | -0.0221 | 1.05 | 0.705 | 0.56
9 | COc1ccc(O[C@H]2C=C[C@@H](c3ccccc3)O[C@@H]2CON=C2c3cc(OC)ccc3O[C@H](c3cccc(OC)c3)[C@H]2O)cc1 | -0.622 | 0.463 | 0.121 | -0.413 | 0.618 | 1.63 | 0.0904 | 1.1 | 0.701 | 1.16 (inactive) | 0.288 | -0.0115 (inactive) | -0.0389 (inactive) | 0.913 (inactive) | 0.411 (inactive) | 0.414 | -0.224 | 0.0513 | 0.37 | 0.105
10 | COC(=O)CC=C[C@@H](C)[C@@H](C=NOC[C@@H](O)[C@H]1O[C@@H]2OC(C)(C)O[C@@H]2[C@H]1O)OC | 1.57 | 0.612 | 0.167 | 0.0843 | 0.834 | 0.943 | 0.0187 | 0.59 | 0.006 | -0.512 (inactive) | 0.183 | 0.559 (inactive) | 0.601 (inactive) | -0.0545 (inactive) | 0.0127 (inactive) | 0.271 | -0.149 | -0.104 | 0.162 | 0.867
